In the supplement of paper PMC12632987:
Whole data set: some 2,300 sequences, median “median log2 fold change of GCK-ALFA target abundance (FLAG IP / Myc IP barcode read proportion)” near 0.095, cut for the lowest 2% near -0.47. The sample as a whole holds a higher share of the lowest values than the screen did.

B1: LC3A_132_267 (protein)
chain: SEELFEEALEELKEILDKIVDLLKAGKDPSPAITELYNTALEYSEKLSLEETEELVEKTIEYAEKLFAERLDPNDVEARRTLDIIEMLLEGVLIEKELRS
B2: LC3A_132_266 (protein)
chain: SEELFEKALEELKEILDKIVEALKAGEDPSPLINELYEKAKEYAKKLSLEETEKLVEETIEYAEKLFKERLDPNDEEAIRTLDIIEMLLEGVLIEKELES
B3: LC3A_132_308 (protein)
chain: GEELAKKLIEIAKEALRLVKEDDSKEEEVLELLREAKELMEKLAKEASPELAAKTFEEVEEILIEISRLAAKKGWDEVSDEAFALAAEAAQLKSDAKKKL
B4: LC3A_free_46_2355 (protein)
chain: VKAEILIDLLHEDEEVLKKAVEEIKKAAKEIAKKYGLKVEIKEEISKLPDGSYYAEIEITLTGETKEKLEKAVTELINKIDEIAKKYNVAAIISYEIIEE
B5: LC3A_free_46_2426 (protein)
chain: VDIDVDLLLEGDDEEKLKAAVEEIKEAFKKIAEEYNAELEIEVEFSTDPDGNHFAHINIKITSDDLETQQKIANESIDSIDKIAEKYGVSYIISVDIEKK
B6: LC3A_17_555 (protein)
chain: MEELKKELEELLKELEKLVKELEKYDPEAAKKLKEKLKEAKKALEKGDLKKALKILKEVAEEAAEVFDSLEHIDPELMSILSMEAEGLLIEALSLEEKLE
B7: LC3A_17_554 (protein)
chain: SEELKEEIKRLLEELEALVEELEKYDPEAAKELRKKLEEAKKALEEGDLEEALKILKEVAEEAAERWDSLEHIDPERMSILSMEAEGLLIEALSLEEKLE
B8: LC3A_28_1027 (protein)
chain: SAAEKAIEKAREEARKQKAEGKDIYVTIEVTSSTTLEDAKTIVEGIREIVEEFKDEKNINIIIDVERGVSQEVIDTLADGAEEIEKEYPNVNIIIALEEE
B9: LC3A_127_175 (protein)
chain: ELEELLKKLLEVAEELSEELSKPDADLEEIERLVKEAIELAKKALELDPRAEPILEAAEEIKKQLEQYKKAPEEKKEELREHMEMLAESLIIEIESLLLR
B10: LC3A_23_616 (protein)
chain: MYKVEIIVDIIVPKEEAEKVEKDLLETINKVLEKNKSKIKEYKIEVEKEELEDGTVLLTIKVTIIYDGNKEEAEELANELVSAIDKTAPDAVISAEVSKI
B11: LC3A_141_376 (protein)
chain: KEVEFELEAKGETPEEVVEKMDELEEKVLKAYEELGGGKVKVKVTLTLTNRETGEVKVVEEEFVGDKETIEMLLDGFLIEAASAVMRAPTDVKLKVVLEK
B12: LC3A_28_1118 (protein)
chain: SLAEKVIKAFEKQVEAAIASGEETLIEVEVSPELSQEEVEKLAKKMAEYAKKAAEKLKVSVLVSVEKGVSQEKIDIIADEAEKVEEEYPNVNVIIALEEE
B13: LC3A_3_1420 (protein)
chain: MEEELERALEELREAGWSEETLEALREVVEALLERGAEEEARRVLELVLENKDISSEDLLEVLREVLELLKTPGVSPEEAVERLEELLRIARNEQEIEEL
B14: LC3A_free_0_2100 (protein)
chain: MVTKVEVLGIIPDKSAKEAAEAIKEKLEEYGKKLSEEKGWKVTVELTEVDGSYVITVTIEGEGMSIEEGLEIADEIADLIEELAKEHGVEVTIYESVYEE
B15: LC3A_147_496 (protein)
chain: ATVEVDVLVKDKEAAEKVVEEFKKLVEKLKKQGIEVELEVEIEQISPDTWYVKITIKIKAKTEEEEKKVANEVVDEIEKIEEKYKDKILASLISVEIEEK
B16: LC3A_147_465 (protein)
chain: KKYEVVLDVLVKDLTPELLKDFEELAEEIKEKFPDAEVELKVETDPEDPSLTLVTLTVTVDTEEDAEKILDFLDEKEEELEKKYSDQILASMISKQEVEP
B17: LC3A_147_464 (protein)
chain: MKYRVELDVLVKNLTPELLADFEELAEEIKKKFPDAEVELKVETDPEDPSLSLVTLTVTVDTEEDAKKIEDFLDKKLEELEKKYKDQILASMISREKVEP
B18: LC3A_23_598 (protein)
chain: MYKVELIVSLIGEEEEIKKKAEKLKKEIEKILEKYKDKIISYKINVSFEKLEDGKTYLEIEVEIIIEDDEEVAEEIAEELTDAADKILPDGVISVEVEKL
B19: LC3A_141_368 (protein)
chain: TTLTITTDIGRASLDEIVAKMDELEEAALAAHRELGGGRVRVTVTITVKNLKTGETTTITEEFEADEEELELIMEGVLIEVASYALTEDAEVTVTVTLEG
B20: LC3A_3_1723 (protein)
chain: MEKIKAEALAVLKAQGASPETIKAAEELLKALEEKGFLEAAKTLLEELKKLKGVSSEDLLAALKDLLYKVTNEDLSEEEVIEEIKREFSVLKSAKEIEEL
B21: LC3A_141_386 (protein)
chain: MKKEFEFTATEEEAQEVFDFFDEVEKELLEMIEESGGKPVKVKVTIKATNDETGEVVEKEEEFTVTKENVSEVMEGLAIEVLSLLDKVKGTVEVKIEAEV
B22: LC3A_28_1018 (protein)
chain: SELEEQIEEIEKEVEEAIEKGEDVVVTLEIKGSMSEEEVREAMERVKEIVLEGAEKGKVDLVIDVDKDVSQEKLDIVLEAADEIEEKAPNVNVIIALEER
B23: LC3A_147_510 (protein)
chain: YLVEIDVDLLVKNAVEEVKKRFKEIVEKLKKKGYKVELEIKEEKIDENTYYVEVTIKIYAETKEEAEKAANETLSLLDEMLEELKDEILGSLISVDIEET
B24: LC3A_59_2020 (protein)
chain: SEEIEEYREKMRANIDDIDAFTATVREALEKFKDDPEKVKEILKAAMDVVVEELGADKEEAEKVLEEMLKILEEEKDKEKAIEKIVDLIRDLLLLTPIEE
B25: LC3A_free_8_2464 (protein)
chain: ASQKLVDTIVAKLDELEKALVKKAKEEGKSRLDILELELEVGSAIAELISNVDASPEEILKTLKEDLKDIIKVAKEIGEEVAKLAKEKSKEILAEAEALI
B26: LC3A_17_552 (protein)
chain: REELRERLRRLLEELRALVERLEPYDPEAARRLRERLERAEELLEAGRLREAAETLAEAAREAARRAEELEPKYGNEMSVLAMEFNGLELEAIGLLLELD
B27: LC3A_132_298 (protein)
chain: DEEKAKEILEKVKEKVEEAKENIDNEEKVEELLEEIEELIKEAEEKLSPELLAKVMEEVAELLDELSQKFLEAGKEHLAMLADGLAIEAESLALRAEKEI
B28: LC3A_3_1773 (protein)
chain: MEELLARFEEKLRAAGFSEEVIKEALAAIKTFLEKGREEVAETFLELMLEAKDLSEEKLLVMARMAKELAEESKVSEEELIKELKRLFESIAGIEELDEE
B29: LC3A_3_1887 (protein)
chain: MDEKIEETLKRLKEAGASEETLEAFKRVVEKLKARGWDEALNTLIEKVDELLDAPDEVRLAFLQDVLALLDTPGVSEEELIAGINELATLAKNEAEIIEL

The binders below were run against MAP1LC3A, Q9H492 (assay: median log2 fold change of GCK-ALFA target abundance (FLAG IP / Myc IP barcode read proportion) (log2 ratio); each designed protein is fused to an ALFA-tag nanobody in HEK293 cells to bring the named protein to FLAG-tagged glucokinase (GCK); Myc marks an untargeted standard; higher = target protein stabilised (more abundant)). Conditions: target protein: 3xFLAG-MCP-GCK-ALFA reporter; HEK293 landing pad (RPLP).
Procedure, shortened: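 The readout is target abundance, the per-binder median log2 ratio of FLAG to Myc barcode read proportions. It came from HEK293 landing-pad cells carrying a recombined ALFA-nanobody-fused binder library, induced with 2 μg mL^−1 doxycycline and transfected with a plasmid for a FLAG-tagged target and a Myc-tagged standard. After 48 h, lysates were immunoprecipitated with anti-FLAG and anti-Myc, and circular RNA barcodes were reverse transcribed, amplified and sequenced. Each barcode needed a proportion of at least 10^−7 in both replicates and each binder at least 3 barcodes per replicate, a pseudocount of 10^−6 was added, and the replicates were pooled.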

Row | Binder | median log2 fold change
1 | B1 | -0.528
2 | B2 | 0.165
3 | B3 | 0.14
4 | B4 | -0.335
5 | B5 | 0.0526
6 | B6 | -0.476
7 | B7 | 0.24
8 | B8 | 0.173
9 | B9 | 0.0944
10 | B10 | -0.672
11 | B11 | -0.00697
12 | B12 | -0.00261
13 | B13 | 0.3
14 | B14 | -0.121
15 | B15 | -0.154
16 | B16 | -0.192
17 | B17 | -0.487
18 | B18 | -0.0746
19 | B19 | -0.781
20 | B20 | 0.206
21 | B21 | 0.221
22 | B22 | -0.171
23 | B23 | -0.119
24 | B24 | -0.571
25 | B25 | -0.304
26 | B26 | 0.248
27 | B27 | -0.0134
28 | B28 | 0.23
29 | B29 | 0.21
